# Results published in PubChem BioAssay (Tox21).
# Results filed as inconclusive are left out. Entries that show only a call come without a potency. Unmarked numbers belong to inactive results. The source made the active and inactive calls. The call rests on the fitted dose curve; in most records, active means well fitted activation curve with a large enough effect in the repeat runs; inconclusive means weak or mixed curves; inactive means flat fitted curve, though single readings scatter.
# Assay: A CellTox Green Cytotoxicity Assay to monitor cytotoxicity in HepG2 cells - 32 hour (AID 1224883); further: nearly all actives have a fitted effect of over 50% in size
# Details: CellTox Green fluorescence; series mostly up to 76.8 µM
# From the text: National Center for Advancing Translational Sciences [NCATS]
# NIH Chemical Genomics Center [NCGC]
# U.S. Environmental Protection Agency [EPA]
# National Institutes of Environmental Health Sciences [NIEHS]
# National Toxicology Program [NTP]
# Cell-based models are critical for drug discovery. Determining the natural cytotoxic effects resulting from test compounds is an essential research activity. A CellTox Green Cytotoxicity Assay to monitor cytotoxicity in real time of continues cell culture during 40 hours of the compound treatment was used to screen Tox21 10K library compounds in HepG2 cells. CellTox Green Cytotoxicity Assay is a nonlytic, homogeneous, biofluorescent method to measure cytotoxicity in cell culture after experimental manipulation. The assay system uses a proprietary asymmetric cyanine dye that is excluded from viable cells but preferentially stains the dead cell's DNA. […] Viable cells produce no appreciable increases in fluorescence. Therefore, the fluorescence signal produced by the binding interaction with dead cell DNA is proportional to cytotoxicity.
# The mixture of HepG2 cell suspension and reagents were dispensed at 600cells/6 ul/well in 1536-well tissue culture treated black solid bottom plates using a Multidrop dispenser. After the assay plates were incubated at a 37 C/5% CO2 incubator for 5 hours, 23 nL of compounds dissolved in DMSO, positive and negative controls was transferred to the assay plate by a pintool work station. The plates were incubated at 37 C for 40 hours. The fluorescence intensity were measured at 0h, 8h, 16h, 24h, 32h and 40h time points using ViewLux plate reader during compound treatment.
# Potency means the concentration at half of the fitted maximal effect.
Structure (SMILES),Potency,cytotoxicity increase
CCCCCCCC/C=C\CCCCCCCC(=O)OCC,inactive,
CC(C)C[C@H]1C(=O)N2CCC[C@H]2[C@]2(O)O[C@](NC(=O)[C@@H]3C=C4c5cccc6[nH]c(Br)c(c56)C[C@H]4N(C)C3)(C(C)C)C(=O)N12,inactive,
CN(C)c1ccc(CCO)cc1,inactive,
CCOC(=O)Cc1cccc2ccccc12,21.9 µM (active),
C[C@H](CCC(=O)O)[C@H]1CC[C@H]2[C@@H]3CC[C@@H]4C[C@H](O)CC[C@]4(C)[C@H]3C[C@H](O)[C@]12C,inactive,
Cc1cccc(C)c1NC(=O)CN(CC(=O)O)CC(=O)O,inactive,
CN(C)C(=O)NC1(c2ccccc2)CCN(CC[C@@]2(c3ccc(F)c(F)c3)CN(C(=O)c3ccccc3)CCO2)CC1,inactive,
Nc1ccc([N+](=O)[O-])c(C(F)(F)F)c1,inactive,
Cc1ccc(N=Nc2c(O)c(C(=O)O)cc3ccccc23)c(S(=O)(=O)O)c1,inactive,
NCC(=O)O,,1.6% [at 15.8 µM]
COc1cc2nc(Cl)nc(N)c2cc1OC,inactive,
COc1ccc(C(=O)c2ccc(OC)cc2O)c(O)c1,inactive,
CC/C=C\CCOC(=O)CC,inactive,
C[C@@H]1C[C@H]2[C@@H]3CCC4=CC(=O)C=C[C@]4(C)[C@@]3(F)[C@@H](O)C[C@]2(C)[C@@]1(O)C(=O)COC(=O)c1ccncc1,inactive,
CCCCCCCCO[C@@H]1O[C@H](CO)[C@@H](O)[C@H](O)[C@H]1O,inactive,
O=C(O)c1nc(Cl)c(Cl)c(Cl)c1Cl,inactive,
NCC(=O)CCC(=O)O,inactive,
O=C(O)C1(C(=O)O)CCC1.[NH2-].[NH2-].[Pt+2],inactive,
O=C(O)c1ccc(S(=O)(=O)O)cc1C(=O)O,inactive,
COc1ccc(C(=O)Nc2nc3ccccc3c(NCc3ccccc3)c2C#N)cc1,inactive,

Structure (SMILES),Potency,cytotoxicity increase
CCCCc1nc2cccnc2n1Cc1ccc(-c2ccccc2-c2nnn[nH]2)cc1,inactive,
Nc1c(CC(=O)O)cccc1C(=O)c1ccc(Br)cc1,inactive,
NC(N)=NCCC[C@H](N)C(=O)O,,-4.17% [at 6.97 µM]
CN(Cc1ccc(C(C)(C)C)cc1)Cc1cccc2ccccc12,inactive,
O=CC1CC=CCC1 (stereo not given),inactive,
C=CC(=O)OCCOCCOC(=O)C=C,49.2 µM (active),
CCCCC/C=C\C/C=C\CCCCCCCC(=O)NC(C)c1ccccc1 (stereo not given),inactive,
CCCCC(CC)COC(=O)CCCCCCCCC(=O)OCC(CC)CCCC (stereo not given),inactive,
CCOC(=O)c1cccnc1,inactive,
CCCOC(C(=O)OC1CCN(C)CC1)(c1ccccc1)c1ccccc1,21.3 µM (active),
C[N+]1(CC2COC(c3ccccc3)(C3CCCCC3)O2)CCCCC1 (stereo not given),inactive,
CCOc1ccc(N)c([N+](=O)[O-])c1,inactive,
Nc1ccc(S(=O)(=O)Nc2ccccc2)cc1,inactive,
CNC(=O)CN(CCN(CCN(CC(=O)[O-])CC(=O)NC)CC(=O)[O-])CC(=O)[O-].O.[Gd+3],inactive,
CN(C)CCN(Cc1ccccc1)c1ccccn1,inactive,
O=C1c2ccccc2S(=O)(=O)N1CCCCN1CCN(c2ncccn2)CC1,inactive,
CCCCCCCCCOS(=O)(=O)O,inactive,
COc1cccc(N(C)C(=S)Oc2ccc3c(c2)CCCC3)n1,inactive,
O=C1OC(CN2CCOCC2)CN1/N=C/c1ccc([N+](=O)[O-])o1 (stereo not given),inactive,
Cc1[nH]c(C)c(Cl)c(=O)c1Cl,,-7.2% [at 15.8 µM]
